# Results filed as inconclusive are left out. Active and inactive are the calls of the source. Rule for the calls, unless noted: active = hit-call score of the fitted dose curve at least 0.9, where 1 is the maximum; inconclusive = response in the unintended direction; inactive = score below 0.9.
# Tests used:
# [1] = target: rat Glutamate, NMDA Agonist Site (GluNMDA), Grin1 (gene 24408) (UniProt P35439); assay: NVS_LGIC_rGluNMDA_Agonist: NovaScreen (NVS) Ligand-Gated Ion Channel Assay for rat Glutamate, NMDA Agonist Site (GluNMDA) (AID 2283327)
# In short: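 Radioligand displacement at the agonist site on rat forebrain membrane preparations, read by filter scintillation after 1 h. Chemicals were first run at 25 uM in duplicate; those passing threshold were titrated to a 50 uM maximum.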
# [2] = target: bovine Gamma-Aminobutyric Acid Type A Receptor Agonist (GABAR Agonist), GABRA1 (gene 780973) (UniProt P08219); assay: NVS_LGIC_bGABAR_Agonist: NovaScreen (NVS) Ligand-Gated Ion Channel Assay for bovine Gamma-Aminobutyric Acid Type A Receptor Agonist (GABAR Agonist) (AID 2283338)
# Sequence of bovine Gamma-Aminobutyric Acid Type A Receptor Agonist (GABAR Agonist), GABRA1 (gene 780973) (P08219 whole entry, looked up): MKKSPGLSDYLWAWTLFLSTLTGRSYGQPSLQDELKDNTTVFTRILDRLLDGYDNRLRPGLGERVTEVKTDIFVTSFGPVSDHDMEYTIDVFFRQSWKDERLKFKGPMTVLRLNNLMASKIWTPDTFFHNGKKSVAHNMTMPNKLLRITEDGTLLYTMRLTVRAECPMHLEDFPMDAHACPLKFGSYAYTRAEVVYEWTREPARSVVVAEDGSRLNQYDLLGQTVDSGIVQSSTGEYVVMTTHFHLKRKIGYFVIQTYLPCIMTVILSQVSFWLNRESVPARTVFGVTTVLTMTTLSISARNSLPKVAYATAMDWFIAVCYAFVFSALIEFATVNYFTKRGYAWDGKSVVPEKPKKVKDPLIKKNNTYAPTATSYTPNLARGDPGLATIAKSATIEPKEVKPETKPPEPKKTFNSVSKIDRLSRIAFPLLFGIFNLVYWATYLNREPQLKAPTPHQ
# In short: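 Radioligand binding to bovine cerebellar membranes in agonist format, read by filter-based scintillation counting after 1 h. Primary screen in duplicate at 25 uM, with actives followed in concentration series. Gain of signal versus DMSO.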
# [3] = target: rat Glutamate, AMPA Site (AMPA), Gria1 (gene 50592) (UniProt P19490); assay: NVS_LGIC_rAMPA: NovaScreen (NVS) Ligand-Gated Ion Channel Assay for rat Glutamate, AMPA Site (AMPA) (AID 2283324)
# In short: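 Screening at 25 uM in duplicate preceded concentration series reaching 50 uM for qualifying compounds. Radioligand displacement on rat forebrain membranes, 1 h, filter-based scintillation readout; reduced binding relative to DMSO.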
# [4] = target: rat Gamma-Aminobutyric Acid Type A Receptor, Non-Selective (GABAR-NonSelective), Gabra1 (gene 29705) (UniProt P62813); assay: NVS_LGIC_rGABAR_NonSelective: NovaScreen (NVS) Ligand-Gated Ion Channel Assay for rat Gamma-Aminobutyric Acid Type A Receptor, Non-Selective (GABAR-NonSelective) (AID 2283326)
# In short: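 Compounds were first screened in duplicate at 25 uM, with actives run as singleton concentration series (max 50 uM). Binding of a radioligand to rat whole-brain GABA-A preparation was measured by filtration and scintillation counting after 1 h, DMSO baseline.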
# [5] = target: Voltage-gated inwardly rectifying potassium channel KCNH2 (Homo sapiens) (UniProt Q12809); assay: NVS_IC_hKhERGCh: NovaScreen (NVS) Ion Channel Assay for human Potassium Channel ERG (KhERGCh) (AID 2283333)
# Sequence of Voltage-gated inwardly rectifying potassium channel KCNH2 (Homo sapiens) (Q12809 whole entry, looked up): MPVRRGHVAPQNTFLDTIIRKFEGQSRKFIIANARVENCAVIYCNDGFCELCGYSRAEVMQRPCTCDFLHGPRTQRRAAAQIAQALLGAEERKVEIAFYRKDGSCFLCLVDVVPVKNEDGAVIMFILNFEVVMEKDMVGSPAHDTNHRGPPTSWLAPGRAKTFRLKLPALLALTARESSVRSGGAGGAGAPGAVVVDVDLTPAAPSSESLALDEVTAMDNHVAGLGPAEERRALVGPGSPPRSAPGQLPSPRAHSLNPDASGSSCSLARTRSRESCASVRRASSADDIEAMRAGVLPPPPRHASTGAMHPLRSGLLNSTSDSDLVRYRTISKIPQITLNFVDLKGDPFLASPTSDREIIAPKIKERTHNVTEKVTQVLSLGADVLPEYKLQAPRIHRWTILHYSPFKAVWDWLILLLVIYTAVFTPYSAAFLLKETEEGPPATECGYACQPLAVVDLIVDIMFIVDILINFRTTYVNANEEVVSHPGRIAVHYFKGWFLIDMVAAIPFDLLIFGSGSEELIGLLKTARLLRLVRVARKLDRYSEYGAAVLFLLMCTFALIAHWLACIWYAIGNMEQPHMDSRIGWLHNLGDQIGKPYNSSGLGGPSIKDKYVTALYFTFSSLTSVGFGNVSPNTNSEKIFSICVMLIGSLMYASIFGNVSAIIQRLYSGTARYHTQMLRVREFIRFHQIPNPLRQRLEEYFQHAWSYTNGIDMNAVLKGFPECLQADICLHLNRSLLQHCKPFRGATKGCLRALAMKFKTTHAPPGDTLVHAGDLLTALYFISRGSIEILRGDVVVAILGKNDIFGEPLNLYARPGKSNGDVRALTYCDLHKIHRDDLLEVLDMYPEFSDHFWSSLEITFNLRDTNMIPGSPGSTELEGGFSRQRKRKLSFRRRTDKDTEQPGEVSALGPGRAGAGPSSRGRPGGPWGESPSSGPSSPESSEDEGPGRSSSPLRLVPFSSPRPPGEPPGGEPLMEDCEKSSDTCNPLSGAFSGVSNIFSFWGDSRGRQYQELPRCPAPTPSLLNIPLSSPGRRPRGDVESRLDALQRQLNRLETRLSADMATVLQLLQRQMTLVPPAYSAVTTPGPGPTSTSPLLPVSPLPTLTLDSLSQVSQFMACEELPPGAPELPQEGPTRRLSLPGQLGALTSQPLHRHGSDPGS
# In short: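 Membranes from CHO cells expressing human ERG; displacement of radioligand measured by filtration and scintillation after 0.75 h. Single-concentration duplicate screen at 25 uM, then concentration-response for actives; DMSO baseline.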
# [6] = target: Small conductance calcium-activated potassium channel protein 1 (Rattus norvegicus) (UniProt P70606); assay: NVS_IC_rKCaCh: NovaScreen (NVS) Ion Channel Assay for rat Potassium Channel, Ca2+ Act., VI (KCaCh) (AID 2283336)
# In short: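 Filter-based scintillation counting of radioligand bound to rat forebrain membrane preparations, measured 1 h after compound addition. Primary screen used 25 uM in duplicate, with concentration-response follow-up; signal decrease relative to DMSO marks activity.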
# [7] = NVS_IC_rCaBTZCHL: NovaScreen (NVS) Ion Channel Assay for Calcium Channel, Type L, Benzothiazepine Site (CaBTZCHL) (AID 2283337)
# In short: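 Rat cortical membrane preparation incubated 1.5 h with compound and benzothiazepine-site radioligand; loss of filter-bound counts versus DMSO marks displacement. Initial duplicate testing at 25 uM, actives followed up in concentration series.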
# [8] = target: rat Glutamate, MK-801 Agonist Site (GluNMDA_MK801), Grin1 (gene 24408) (UniProt P35439); assay: NVS_LGIC_rGluNMDA_MK801_Agonist: NovaScreen (NVS) Ligand-Gated Ion Channel Assay for rat Glutamate, MK-801 Agonist Site (GluNMDA_MK801) (AID 2283340)
# In short: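 Rat forebrain membrane preparation; MK-801-site radioligand binding read by filtration and scintillation after 1.5 h. Single-point 25 uM duplicate screen, followed by singleton concentration series to 50 uM max; DMSO baseline.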
# [9] = tested on: guinea pig Histamine Receptor (H2), gene 100729734; assay: NVS_GPCR_gH2: NovaScreen (NVS) G Protein-Coupled Receptor Assay for guinea pig Histamine Receptor (H2) (AID 2283342)
# In short: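 Guinea pig striatal membrane preparation with specific radioligand; bound counts measured by filtration and scintillation 1 h post-dosing, DMSO as baseline. Chemicals passing a 25 uM duplicate screen were titrated to a 50 uM maximum.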
# [10] = target: human Constitutive Androstane Receptor (CAR), NR1I3 (gene 9970) (UniProt Q14994); assay: NVS_NR_hCAR_Antagonist: NovaScreen (NVS) Nuclear Receptor Binding Assay for human Constitutive Androstane Receptor Antagonism (CAR) (AID 2283344)
# Sequence of human Constitutive Androstane Receptor (CAR), NR1I3 (gene 9970) (Q14994 whole entry, looked up): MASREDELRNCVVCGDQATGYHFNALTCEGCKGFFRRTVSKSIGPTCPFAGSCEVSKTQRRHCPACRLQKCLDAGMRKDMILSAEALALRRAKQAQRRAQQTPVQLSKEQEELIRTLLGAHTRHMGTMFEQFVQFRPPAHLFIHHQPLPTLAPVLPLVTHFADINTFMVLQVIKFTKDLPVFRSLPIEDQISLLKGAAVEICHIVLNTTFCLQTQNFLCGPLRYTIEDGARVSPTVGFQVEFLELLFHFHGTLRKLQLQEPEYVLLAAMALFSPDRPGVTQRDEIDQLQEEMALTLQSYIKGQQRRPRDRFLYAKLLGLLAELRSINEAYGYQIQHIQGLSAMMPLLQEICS
# In short: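 Single 25 uM duplicate primary screen, with concentration-series follow-up on actives. Cell-free binding format run in antagonist mode, TR-FRET signal taken 1 h post-dose; activity is signal loss relative to DMSO.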
# [11] = target: chimpanzee Androgen Receptor (AR), AR (gene 747460) (UniProt O97775); assay: NVS_NR_cAR: NovaScreen (NVS) Nuclear Receptor Binding Assay for chimpanzee Androgen Receptor (AR) (AID 2283346);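 note: radioligand displacement from AR measured by scintillation counting in a cell-free assay; a loss of bound radioligand signal versus DMSO counts as binding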
# Sequence of chimpanzee Androgen Receptor (AR), AR (gene 747460) (O97775 whole entry, looked up): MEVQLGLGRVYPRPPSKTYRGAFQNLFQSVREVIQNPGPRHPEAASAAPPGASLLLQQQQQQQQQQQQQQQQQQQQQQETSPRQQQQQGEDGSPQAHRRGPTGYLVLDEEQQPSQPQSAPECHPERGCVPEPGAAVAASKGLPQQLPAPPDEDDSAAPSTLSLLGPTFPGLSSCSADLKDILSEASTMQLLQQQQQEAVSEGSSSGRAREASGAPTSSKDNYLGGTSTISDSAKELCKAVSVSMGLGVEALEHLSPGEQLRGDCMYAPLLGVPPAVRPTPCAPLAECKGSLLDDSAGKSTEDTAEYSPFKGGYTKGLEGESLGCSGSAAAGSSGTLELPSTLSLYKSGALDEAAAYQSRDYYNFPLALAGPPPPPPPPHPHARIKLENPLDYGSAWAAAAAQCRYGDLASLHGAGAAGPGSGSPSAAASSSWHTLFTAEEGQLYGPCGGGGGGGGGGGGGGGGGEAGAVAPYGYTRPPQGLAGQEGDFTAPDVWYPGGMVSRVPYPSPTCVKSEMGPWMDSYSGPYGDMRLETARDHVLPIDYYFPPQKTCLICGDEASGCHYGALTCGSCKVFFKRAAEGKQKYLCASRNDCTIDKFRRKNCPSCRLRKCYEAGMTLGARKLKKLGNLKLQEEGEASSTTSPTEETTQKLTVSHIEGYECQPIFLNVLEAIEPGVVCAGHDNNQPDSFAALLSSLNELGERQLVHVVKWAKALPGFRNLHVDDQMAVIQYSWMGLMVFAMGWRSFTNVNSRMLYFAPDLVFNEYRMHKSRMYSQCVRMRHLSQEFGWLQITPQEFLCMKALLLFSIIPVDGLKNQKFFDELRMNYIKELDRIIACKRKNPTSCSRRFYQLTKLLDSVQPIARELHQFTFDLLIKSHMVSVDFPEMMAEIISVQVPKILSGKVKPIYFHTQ
# In short: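 Cell-free competition binding with insect-cell (Sf9/Sf21) extracted chimpanzee AR; scintillation signal from lysate at 72 h. Screened in duplicate at 25 uM, then concentration-response for actives; fitting relative to DMSO.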
# [12] = target: human Peripheral-type Benzodiazepine Receptor (PBR), TSPO (gene 706) (UniProt P30536); assay: NVS_MP_hPBR: NovaScreen (NVS) Membrane Protein Assay for human Peripheral-type Benzodiazepine Receptor (PBR) (AID 2283331);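 note: hits reduce radioligand binding relative to DMSO baseline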
# Sequence of human Peripheral-type Benzodiazepine Receptor (PBR), TSPO (gene 706) (P30536 whole entry, looked up): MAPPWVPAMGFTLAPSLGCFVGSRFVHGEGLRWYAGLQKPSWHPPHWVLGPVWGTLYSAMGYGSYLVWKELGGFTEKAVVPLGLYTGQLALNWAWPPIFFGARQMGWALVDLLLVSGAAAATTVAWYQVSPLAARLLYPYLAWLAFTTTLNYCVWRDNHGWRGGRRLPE
# In short: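 Cell-free binding to human colonic membrane preparations measured by filter-based scintillation counting after 1 h. Compounds first run at 25 uM in duplicate, then concentration series for actives; signal loss against DMSO baseline.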
# [13] = target: bovine Estrogen Receptor (ER), ESR1 (gene 407238) (UniProt P49884); assay: NVS_NR_bER: NovaScreen (NVS) Nuclear Receptor Binding Assay for bovine Estrogen Receptor (ER) (AID 2283345);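 note: actives lower the bound radioligand count which means they displace the ER ligand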
# Sequence of bovine Estrogen Receptor (ER), ESR1 (gene 407238) (P49884 whole entry, looked up): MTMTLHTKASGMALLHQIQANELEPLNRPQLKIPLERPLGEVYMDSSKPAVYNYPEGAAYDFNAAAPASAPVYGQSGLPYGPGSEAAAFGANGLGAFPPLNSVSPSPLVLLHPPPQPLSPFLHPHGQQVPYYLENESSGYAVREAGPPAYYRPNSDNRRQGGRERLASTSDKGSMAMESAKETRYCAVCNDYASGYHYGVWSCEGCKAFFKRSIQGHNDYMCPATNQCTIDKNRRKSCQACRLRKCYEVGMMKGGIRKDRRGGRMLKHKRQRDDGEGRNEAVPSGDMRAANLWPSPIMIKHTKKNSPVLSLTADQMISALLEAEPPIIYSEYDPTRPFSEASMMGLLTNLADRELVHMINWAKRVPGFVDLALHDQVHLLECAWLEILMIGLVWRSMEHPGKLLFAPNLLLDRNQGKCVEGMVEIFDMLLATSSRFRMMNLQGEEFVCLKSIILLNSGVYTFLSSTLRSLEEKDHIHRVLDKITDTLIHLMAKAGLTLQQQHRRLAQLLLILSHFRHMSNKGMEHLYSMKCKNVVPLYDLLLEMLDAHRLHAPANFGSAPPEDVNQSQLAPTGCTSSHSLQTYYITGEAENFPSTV
# In short: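 Cell-free radioligand binding with bovine uterine membrane extracts, read 18 hours after dosing by scintillation counting. Loss of signal versus DMSO baseline indicates displacement. Primary screen run in duplicate at 25 uM, actives followed in concentration series.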
# [14] = target: Glutamate receptor ionotropic, kainate 1 (Rattus norvegicus) (UniProt P22756); assay: NVS_IC_rKAR: NovaScreen (NVS) Ion Channel Assay for rat Kainic Acid Receptors (KAR) (AID 2283334; active = hit-call score of the fitted dose curve at least 0.9, where 1 is the maximum; inactive = score below 0.9)
# Sequence of Glutamate receptor ionotropic, kainate 1 (Rattus norvegicus) (P22756 whole entry, looked up): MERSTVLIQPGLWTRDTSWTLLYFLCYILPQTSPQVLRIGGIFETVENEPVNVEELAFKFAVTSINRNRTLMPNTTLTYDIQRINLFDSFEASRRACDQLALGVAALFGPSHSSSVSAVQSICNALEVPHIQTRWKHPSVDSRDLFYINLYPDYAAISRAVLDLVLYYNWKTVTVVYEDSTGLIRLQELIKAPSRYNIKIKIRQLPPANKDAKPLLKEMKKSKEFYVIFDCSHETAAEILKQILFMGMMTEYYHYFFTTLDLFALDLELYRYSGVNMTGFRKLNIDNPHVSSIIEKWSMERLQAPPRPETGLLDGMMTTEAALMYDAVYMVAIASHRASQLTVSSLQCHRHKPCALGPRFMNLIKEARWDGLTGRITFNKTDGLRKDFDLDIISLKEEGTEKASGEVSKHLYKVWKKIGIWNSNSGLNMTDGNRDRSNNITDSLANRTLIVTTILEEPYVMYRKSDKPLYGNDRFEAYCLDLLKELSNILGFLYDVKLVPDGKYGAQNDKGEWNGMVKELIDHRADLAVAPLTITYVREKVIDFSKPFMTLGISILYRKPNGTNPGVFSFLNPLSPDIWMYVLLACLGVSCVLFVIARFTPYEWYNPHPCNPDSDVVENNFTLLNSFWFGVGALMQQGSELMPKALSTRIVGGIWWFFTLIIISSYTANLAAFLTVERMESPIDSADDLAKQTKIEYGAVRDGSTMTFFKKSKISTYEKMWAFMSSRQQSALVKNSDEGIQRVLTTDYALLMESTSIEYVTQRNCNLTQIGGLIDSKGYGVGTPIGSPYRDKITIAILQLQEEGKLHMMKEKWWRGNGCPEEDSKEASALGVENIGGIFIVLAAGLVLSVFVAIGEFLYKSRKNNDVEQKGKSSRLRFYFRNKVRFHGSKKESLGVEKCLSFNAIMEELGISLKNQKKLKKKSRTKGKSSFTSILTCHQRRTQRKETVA
# In short: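 Rat forebrain membrane preparation incubated 1 h with radioligand and test chemical; bound signal read by filtration and scintillation. Single-concentration screen at 25 uM, then concentration series to 50 uM maximum.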
# [15] = target: rat Peripheral-type Benzodiazepine Receptor (PBR), Tspo (gene 24230) (UniProt P16257); assay: NVS_MP_rPBR: NovaScreen (NVS) Membrane Protein Assay for rat Peripheral-type Benzodiazepine Receptor (PBR) (AID 2283335)
# Sequence of rat Peripheral-type Benzodiazepine Receptor (PBR), Tspo (gene 24230) (P16257 whole entry, looked up): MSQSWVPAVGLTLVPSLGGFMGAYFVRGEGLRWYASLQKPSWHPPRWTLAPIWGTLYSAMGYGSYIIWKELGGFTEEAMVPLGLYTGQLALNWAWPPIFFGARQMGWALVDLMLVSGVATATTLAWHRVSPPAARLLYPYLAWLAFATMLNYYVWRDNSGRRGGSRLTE
# In short: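 Competitive displacement of specific radioligand from rat kidney membrane PBR, read by filtration and scintillation after 1 h. Compounds first tested at 25 uM in duplicate, then in concentration series; signal loss relative to DMSO.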
smiles,measurement,setting,value
O=C1O[C@H]([C@@H](O)CO)C(O)=C1O,outcome,[1],inactive
same,outcome,[2],inactive
CN(C)C(=O)C1(N2CCCCC2)CCN(CC[C@@]2(c3ccc(Cl)c(Cl)c3)CN(C(=O)c3ccccc3)CCO2)CC1,AC50,[3],4.68 µM (active)
same,AC50,[4],2 µM (active)
same,AC50,[1],29.3 µM (active)
same,AC50,[5],8.74 µM (active)
same,outcome,[6],inactive
same,AC50,[7],270 nM (active)
same,outcome,[8],inactive
same,AC50,[9],1.08 µM (active)
same,outcome,[10],inactive
same,AC50,[11],13.9 µM (active)
CC[C@@H]1C[C@H](N(Cc2cc(C(F)(F)F)cc(C(F)(F)F)c2)C(C)=O)c2cc(C(F)(F)F)ccc2N1C(=O)OC(C)C,outcome,[12],inactive
CC(C)(c1cc(Br)c(O)c(Br)c1)c1cc(Br)c(O)c(Br)c1,AC50,[2],44.4 µM (active)
same,outcome,[13],inactive
CCCCCCCCN(C)CCCCCCCC,outcome,[5],inactive
same,outcome,[14],inactive
same,outcome,[7],inactive
same,AC50,[9],14.5 µM (active)
same,outcome,[13],inactive
O=C(Nc1ccc(Cl)cc1)Nc1ccc(Cl)c(Cl)c1,outcome,[13],inactive
CCCCCCCCCCCC[N+](C)(C)C,AC50,[5],10.2 µM (active)
same,AC50,[7],12200 nM (active)
same,AC50,[9],19.6 µM (active)
CC[C@H](NC(=O)c1cc(F)ccc1NS(=O)(=O)c1cccc2cccnc12)c1ccccc1,AC50,[12],246 nM (active)
same,AC50,[15],86.9 nM (active)
same,outcome,[13],inactive
Cc1ccc(C(C)C)cc1,outcome,[2],inactive
CCCCCCCCCCCO,outcome,[13],inactive
CC(C)(C)c1csc(-c2cc3cc(OCc4ccccc4CC(=O)O)ccc3o2)n1,outcome,[10],inactive
CCCC(=O)OCCC(C)C,outcome,[14],inactive
CCCCOC(=O)CC(CC(=O)OCCCC)(OC(C)=O)C(=O)OCCCC,outcome,[12],inactive
same,outcome,[15],inactive
CCN(CC)C(=O)c1cc(S(=O)(=O)Cc2ccccc2)c(N2CCC(c3ccccc3)CC2)cc1N(CC)CCN(C)C,AC50,[12],3310 nM (active)
same,AC50,[5],6.17 µM (active)
same,AC50,[7],214 nM (active)
same,outcome,[2],inactive
same,AC50,[9],2.84 µM (active)
same,outcome,[10],inactive
same,AC50,[11],12.6 µM (active)

# Reference: PubChem BioAssay (EPA / NIEHS)
